Source: PubChem BioAssay
In the library only some 6.5% were active in any assay of this set; here they are far more common.
NADH enzymes – inhibitors of enzymes used to reach an NAD/NADH endpoint. coupled PK/LDH NADH assays, four targets. IC50, µM (series often up to 10 µM). hit rate 0.02% among 65,000. AID 774;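 active means single-dose screening hits from any of four coupled enzyme assays that gave an IC50 when retested across doses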;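 further: the DPM-DC format reads NADH fluorescence rather than 340 nm absorbance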
A340 absorber – absorbance at 340 nm; compound absorbance at 340 nm, fold over control; fold change at 10 µM; 65,000 tested, under 10 active; AID 708;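 active means at 10 µM dose, initial 340 nm absorbance at least 2 fold that of control wells; inactive means change under 2 fold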;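 further: initial absorbance extrapolated from kinetic A340 decline of NADH oxidation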
Spn PMK inh – S. pneumoniae PMK inhibition; purified PMK, PK/LDH-coupled NADH absorbance 340 nm; inhibition, % at 10 µM; hit rate 0.49% among 65,000; AID 539;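 active means top-ranked compounds by inhibition in the single 10 µM screen, taking a fixed number of the strongest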
Spn MK inh – blocks S. pneumoniae mevalonate kinase. purified MK, PK/LDH-coupled NADH absorbance 340 nm. inhibition, % at 10 µM. hit rate 0.48% among 65,000. AID 555;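 active means ranked among the strongest by inhibition in the single 10 µM screen, a fixed top-ranked set picked for dose follow-up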
Spn DPM-DC inh – blocks S. pneumoniae diphosphomevalonate decarboxylase | purified DPM-DC, PK/LDH coupled NADH fluorescence | calls only at 10 µM | hit rate 0.49% among 65,000;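 active means the 320 compounds with the highest percent inhibition in the single-dose primary screen, excluding strongly autofluorescent ones, cut at about 32% in these data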;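 further: kinetic rate of NADH fluorescence loss reporting ADP formed by the decarboxylase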
Fluor 339 460 – intrinsic fluorescence of library compounds, ex339/em460 – biochemical, MLSMR library, data from DPM-DC assay, artefact control, profiling panel | fluorescence fold increase at 10 µM | compound autofluorescence, ex339/em460 nm, NADH buffer; stronger effect = higher value; 1 = no-compound wells, NADH background | AID 709 | hit rate 5.5% among 65,000;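 active means at 10 µM, mean starting fluorescence two-fold or more over control wells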;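 further: signal is the first read of a kinetic run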
A number is an active result; – = inactive; · = not tested or not shown; + = active, no number; [ ] = dose if it differs, or a comment.

SMILES	NADH enzymes	A340 absorber	Spn PMK inh	Spn MK inh	Spn DPM-DC inh	Fluor 339 460
Cc1[nH]nc2c1C(c1ccccc1)C1=C(CC(C)(C)CC1=O)N2 (stereo unspecified)	–	–	–	–	·	4.37
CCCCn1c(NC(=O)c2ccc(F)cc2)c(C#N)c2nc3ccccc3nc21	–	–	–	–	·	5
CCCCCOC(=O)c1cc(=O)[nH]c2ccccc12	–	–	–	–	–	2
CCN1CCCC1CNc1ncnc2c1[nH]c1ccc(Cl)cc12 (stereo unspecified)	–	–	–	–	–	–
CC1(C)CC(NC(=O)c2coc(=O)c(Br)c2)CC(C)(C)N1	–	–	–	–	–	2.1
CC(=O)NCCn1c(SCc2cc(=O)n3cc(Cl)ccc3n2)nc2ccccc2c1=O	–	–	–	–	+	2.13
COC(=O)C1=CN(CC2CCCO2)C=C(C(=O)OC)C1c1ccsc1 (stereo unspecified)	–	–	–	–	·	2.1
O=C(NCCCN1CCOCC1)c1cc2c(=O)[nH]c3ccccc3c2s1	–	–	–	–	·	4.73
CCCCCN(C(=O)NC(=O)Nn1cnnc1)S(C)(=O)=O	–	–	–	–	–	–
N#Cc1cc2c(=O)n3ccccc3nc2n(CCCn2ccnc2)c1=N	–	–	–	–	–	–
CCOc1ccc2cc(C#N)c(SCC(=O)NC(C)CC)nc2c1 (stereo unspecified)	–	–	–	–	–	3.22
Cc1nc2nc(-c3ccco3)nn2c(C)c1Cl	–	–	–	–	·	4
COc1ccc(CCCC(=O)O)c(C)c1	–	–	–	–	–	–
Cc1ccc(S(=O)(=O)c2c(N)n(CC3CCOC3)c3nc4ccccc4nc23)cc1 (stereo unspecified)	–	–	–	–	·	2.1
COC(=O)C(C)Oc1ccc(=O)[nH]n1 (stereo unspecified)	–	–	–	–	–	–
[O-]/[N+](=C\c1ccncc1)c1ccc(Br)cc1	–	–	–	–	–	–
Cc1cc(C)c(S(=O)(=O)NCc2cn3c(C)csc3n2)cc1C	–	–	–	–	+	–
O=C(O)c1cc2c(s1)-c1ccccc1OC2	–	–	–	–	·	2.2
CCc1nnc(NC(=O)CSc2nnc(Cc3cccn3C)n2C)s1	–	–	28.0	–	–	–
CCn1c(=O)c2cc(C(=O)N3CCN(C(=O)c4ccco4)CC3)sc2c2ccccc21	–	–	–	–	·	2.1
COc1ccc2nc(NC(=O)C3CCCN(S(=O)(=O)c4cccc5nonc45)C3)sc2c1 (stereo unspecified)	–	–	–	70	–	–
CS(=O)(=O)N(CCc1ccccc1)CC(=O)N1CCc2ccccc2C1	–	–	–	–	–	–
CN(C)CCNc1oc(COc2ccc(-c3ccccc3)cc2)nc1C#N	–	–	–	–	–	–
Cc1occc1C(=O)Nc1nnc(C(F)(F)F)s1	–	–	74	59	+	–
O=C(NCc1ccco1)C(c1cccs1)N(C(=O)C1COc2ccccc2O1)c1cccc(O)c1 (stereo unspecified)	–	–	–	–	–	–
SMILES	NADH enzymes	A340 absorber	Spn PMK inh	Spn MK inh	Spn DPM-DC inh	Fluor 339 460
O=C1c2ccccc2NC2CCCCCN12 (stereo unspecified)	–	–	–	–	·	3
O=C(c1ccc(=O)oc1)N1CCCc2ccccc21	–	–	–	–	–	–
CCOc1nc(-c2ccc(OC)cc2)ccc1-c1noc(C)n1	–	–	–	–	·	3.84
CCOC(=O)c1cc2c(=O)n3cccc(C)c3nc2n(CCc2ccccc2)c1=N	–	–	–	–	+[fluoresces]	2.27
O=c1c2c(nc3c(-c4cccc5ccccc45)c[nH]n13)CCC2	–	–	–	–	·	3.6
N#Cc1c(N)n(C2CCCCC2)c2nc3ccccc3nc12	–	–	–	–	·	3.9
COc1ccc2c(c1)c(C(=O)CN1CCN(C(=O)c3ccco3)CC1)c(C)n2C	–	–	–	–	–	–
O=C(c1ccco1)N1CCN(c2nc3ccccc3c(=O)n2-c2ccccc2)CC1	–	–	–	–	–	–
O=C(CCN1C(=O)C2C3C=CC(C3)C2C1=O)NC1CCCc2ccccc21 (stereo unspecified)	–	–	–	–	–	–
C=CCn1c(NC(=O)c2ccccc2Cl)c(C#N)c2nc3ccccc3nc21	–	–	–	–	·	3.8
COc1ccccc1C1C=C(c2ccc(Cl)cc2)Nc2nc(NS(C)(=O)=O)nn21 (stereo unspecified)	–	–	–	–	·	3.98
CCOC(=O)c1c(NC(=O)c2nn(CC)cc2Br)c(C#N)cn1-c1ccccc1	–	–	–	–	–	–
CCCC(=O)Nc1ccc2oc(-c3cccnc3)nc2c1	–	–	–	–	·	2.8
COC(=O)CC1C(=O)NCCN1C(=O)Nc1ccccc1 (stereo unspecified)	–	–	–	–	–	–
O=C(c1ccccc1)c1ccc2nc(N3CCN(C(=O)c4ccco4)CC3)c3nncn3c2c1	–	–	–	–	–	–
CCN(CC)C(=O)c1ccc(CS(=O)(=O)c2ccc(OC)cc2)o1	–	–	–	–	–	–
Cn1c(C(=O)N2CCN(C(=O)c3ccco3)CC2)cc2c(=O)n3ccccc3nc21	–	–	–	–	·	3.44
CCC(C)NC(=O)c1cnn2c(C)c3c(nc12)CCCC3 (stereo unspecified)	–	–	–	–	·	4.9
CCC(=O)c1cc2c(C)cc(=O)oc2c(C)c1O	–	–	–	–	–	–
c1ccc(-n2ncc3c(N4CCN(c5ccccn5)CC4)nc(N4CCOCC4)nc32)cc1	–	–	–	–	–	–
CCCc1cc(C(=O)Nc2sc(C)c(C)c2C(=O)OCC)no1	–	–	–	–	·	2.4
CC(=O)Nc1cccc(NC(=O)C2CCCN2C(=O)Nc2ccccc2C)c1 (stereo unspecified)	–	–	–	–	–	–
Cn1c(O)c(C=Nc2ccc(Cc3ccncc3)cc2)c(=O)n(C)c1=O	–	–	–	–	–	–
CCOc1ccccc1C1CC(c2ccc(F)cc2)Nc2nc(N)nn21 (stereo unspecified)	–	–	–	–	–	–
CCN(CC)c1ccc2c(c1)oc(=O)c1c(Cl)cc(=O)oc12	–	–	–	–	–	–
Cc1cccc2[nH]c3c(=O)n(CCN4CCNCC4)cnc3c12	–	–	–	–	–	2.54
CCc1c(C)c2ccc(O)c(CN(C)C)c2oc1=O	–	–	–	–	·	2.32
O=C(c1cc2ccccc2o1)c1cccs1	–	–	–	–	–	–
Nc1c(C(=O)NCc2ccco2)sc2nc(N3CCOCC3)c3c(c12)CCCC3	–	–	–	–	·	2.4
